Assay results from PubChem BioAssay (NCI).
Compounds without any hit were thinned out: in the full panel of roughly 83,000, 20% have a hit.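 Compound tested at a single concentration for 48 hours in 96-well plates; a percent growth value below 10 was scored as active.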 Activity calls are given as the source filed them.

These compounds were tested on NCI-H460 lung (assay: NCI-60 one-dose screen, 48 h (100 = growth as untreated, 0 = no growth, -100 = all killed)). Conditions: 10 µM unless noted.

| Structure (SMILES) | growth |
| --- | --- |
| COC(=O)c1[nH]nc2c1C1(C(=O)N(C)c3ccccc31)C(C#N)=C(N)O2 (stereo unspecified) | 106% (inactive) |
| O=C(Cn1cc(-c2ccccc2)nn1)Nc1nc(-c2ccc(Cl)cc2)cs1 | 109% (inactive) |
| COc1ccccc1N1CCN(C2=CC(=O)C(C)=C(C)C2=O)CC1 | 102% (inactive) |
| Cn1ccnc1C(=O)/C=C/c1ccc(CNC(=O)c2ccc(F)cc2)cc1 | -27.1% (active) |
| Cc1c(Cl)cccc1S(=O)(=O)Nc1ccc2c(c1)C(=O)N(C1CCC(=O)NC1=O)C2=O (stereo unspecified) | 111% (inactive) |
| Nc1ncc(-c2ccc3ncnc(N4CCc5cc(F)c(F)cc54)c3c2)cn1 | 18.9% (inactive) |
| COc1c(N2CC3CCCNC3C2)c(F)cc2c(=O)c(C(=O)N/N=C/c3ccc(Br)cc3)cn(C3CC3)c12 (stereo unspecified) | 86% (inactive) |
| O=C(NNc1nc2cc(F)c(F)cc2n2c(CN3CC4CNCC4C3)ccc12)c1ncccn1 (stereo unspecified) | 2.27% (active) |
| COc1cc2oc(-c3cccc(C(=O)N[C@@H](CC(C)C)C(=O)OC(C)(C)C)c3)cc(=O)c2c(OC)c1OC | 37.8% (inactive) |
| CC(=O)c1nnn(-c2c(C(=O)n3nc(C)cc3C)sc(=S)n2-c2ccccc2)c1C | 113% (inactive) |
| CS(=O)(=O)Nc1cc(-c2ccc3ncc(C#N)c(N[C@H](CO)c4ccccc4)c3c2)cnc1Cl | 74.3% (inactive) |
| COc1ccc(C(=O)CSc2nc3c(c(Nc4ccc(S(N)(=O)=O)cc4)n2)CCCC3)cc1 | 91.2% (inactive) |
| CCn1c(SCC(=O)Nc2cccc(C(=O)/C=C/c3ccc(Br)cc3)c2)nc2ccccc2c1=O | 98.9% (inactive) |
| COc1ccc(OC)c(-c2nc(SCC(=O)c3ccc(Br)cc3)nc(Nc3ccc(S(N)(=O)=O)cc3)c2C#N)c1 | 20.8% (inactive) |
| COc1ccc2c(c1)c(CC(=O)[Se]CCC#N)c(C)n2C(=O)c1ccc(Cl)cc1 | 1.16% (active) |
| NC(=O)c1c(NC(=O)c2ccccc2C(F)(F)F)sc2c1CCC(=O)C2 | 58.4% (inactive) |
| NC(N)=Nc1ccc(Oc2cccc(NC(N)=Nc3ccc(I)cc3F)c2)cc1 | 65.9% (inactive) |
| CC1(C)CC[C@]2(C(=O)N3CCOCC3)CC[C@]3(C)C(=CC[C@@H]4[C@@]5(C)C/C(=C/c6ccccn6)C(=O)C(C)(C)[C@@H]5CC[C@]43C)[C@@H]2C1 | 54.9% (inactive) |
| CCCCCc1ccc(S(=O)(=O)Nc2cccc(-c3csc(NCCN4CCN(C)CC4)n3)c2)cc1 | -9.25% (active) |

The compounds below were run on HOP-92 NSCLC in the same assay as above. Conditions: 10 µM.

| Structure (SMILES) | growth |
| --- | --- |
| O=C(Cn1cc(-c2ccccc2)nn1)Nc1nc(-c2ccc(Cl)cc2)cs1 | 130% (inactive) |
| COc1ccccc1N1CCN(C2=CC(=O)C(C)=C(C)C2=O)CC1 | 117% (inactive) |
| Cn1ccnc1C(=O)/C=C/c1ccc(CNC(=O)c2ccc(F)cc2)cc1 | 62.3% (inactive) |
| Cc1c(Cl)cccc1S(=O)(=O)Nc1ccc2c(c1)C(=O)N(C1CCC(=O)NC1=O)C2=O (stereo unspecified) | 49% (inactive) |
| Nc1ncc(-c2ccc3ncnc(N4CCc5cc(F)c(F)cc54)c3c2)cn1 | -7.6% (active) |
| COc1c(N2CC3CCCNC3C2)c(F)cc2c(=O)c(C(=O)N/N=C/c3ccc(Br)cc3)cn(C3CC3)c12 (stereo unspecified) | 57.9% (inactive) |
| O=C(NNc1nc2cc(F)c(F)cc2n2c(CN3CC4CNCC4C3)ccc12)c1ncccn1 (stereo unspecified) | 20.2% (inactive) |
| Cc1ccc(NC(=O)CNc2cc(C(N)=O)cc(F)c2C)c(Cl)c1 | 74.9% (inactive) |
| CC(=O)c1nnn(-c2c(C(=O)n3nc(C)cc3C)sc(=S)n2-c2ccccc2)c1C | 113% (inactive) |
| CS(=O)(=O)Nc1cc(-c2ccc3ncc(C#N)c(N[C@H](CO)c4ccccc4)c3c2)cnc1Cl | -2.14% (active) |
| CCn1c(SCC(=O)Nc2cccc(C(=O)/C=C/c3ccc(Br)cc3)c2)nc2ccccc2c1=O | 76.9% (inactive) |
| COc1ccc2c(c1)c(CC(=O)[Se]CCC#N)c(C)n2C(=O)c1ccc(Cl)cc1 | -67.8% (active) |
| NC(=O)c1c(NC(=O)c2ccccc2C(F)(F)F)sc2c1CCC(=O)C2 | -9.74% (active) |
| NC(N)=Nc1ccc(Oc2cccc(NC(N)=Nc3ccc(I)cc3F)c2)cc1 | 39% (inactive) |
| CC1(C)CC[C@]2(C(=O)N3CCOCC3)CC[C@]3(C)C(=CC[C@@H]4[C@@]5(C)C/C(=C/c6ccccn6)C(=O)C(C)(C)[C@@H]5CC[C@]43C)[C@@H]2C1 | 51.1% (inactive) |
| CCCCCc1ccc(S(=O)(=O)Nc2cccc(-c3csc(NCCN4CCN(C)CC4)n3)c2)cc1 | 71.2% (inactive) |

These compounds were tested on NCI-H522 lung in the same assay as above. Conditions: 10 µM unless noted.

| Structure (SMILES) | growth |
| --- | --- |
| CN1CCN(Cc2ccc(NC(=O)c3cncc(C#Cc4cnc5ccc(NCCCO)nn45)c3)cc2C(F)(F)F)CC1 | -77.2% (active) |
| COC(=O)c1[nH]nc2c1C1(C(=O)N(C)c3ccccc31)C(C#N)=C(N)O2 (stereo unspecified) | 99.5% (inactive) |
| O=C(Cn1cc(-c2ccccc2)nn1)Nc1nc(-c2ccc(Cl)cc2)cs1 | 88.2% (inactive) |
| COc1cc(OC)c(S(N)(=O)=O)cc1C(C)=O | 103% (inactive) |
| COc1ccccc1N1CCN(C2=CC(=O)C(C)=C(C)C2=O)CC1 | 88.1% (inactive) |
| NC(N)=Nc1ccc(Oc2cccc(Nc3ccc(Br)c(C(F)(F)F)c3)c2)cn1 | -64.8% (active) |
| Cn1ccnc1C(=O)/C=C/c1ccc(CNC(=O)c2ccc(F)cc2)cc1 | 24.3% (inactive) |
| Cc1c(Cl)cccc1S(=O)(=O)Nc1ccc2c(c1)C(=O)N(C1CCC(=O)NC1=O)C2=O (stereo unspecified) | 94.2% (inactive) |
| NS(=O)(=O)c1ccc(-n2cc(-c3cccc(NC(=O)c4ccc(N5CCOCC5)c(C(F)(F)F)c4)c3)nn2)cc1 | 39.9% (inactive) |
| CCc1cccc2c3c(sc12)C(c1ccc(OC)cc1)C(C#N)=C(/N=C/c1ccc(Cl)cc1)O3 (stereo unspecified) | -40.4% (active) |
| Nc1ncc(-c2ccc3ncnc(N4CCc5cc(F)c(F)cc54)c3c2)cn1 | 34% (inactive) |
| COc1c(N2CC3CCCNC3C2)c(F)cc2c(=O)c(C(=O)N/N=C/c3ccc(Br)cc3)cn(C3CC3)c12 (stereo unspecified) | 77.6% (inactive) |
| O=C(NNc1nc2cc(F)c(F)cc2n2c(CN3CC4CNCC4C3)ccc12)c1ncccn1 (stereo unspecified) | 0.166% (active) |
| COc1ccc(/C=C(\C#N)C(=O)N2c3ccccc3Sc3ccc(SC)cc32)cc1F | 84.5% (inactive) |
| CNC(=O)c1cc(Oc2ccc3nc(NC(=O)c4cccc(OC(F)(F)F)c4)sc3c2)ccn1 | 60.3% (inactive) |
| O=C1CCCC2=C1C(c1c[nH]c3ccc(Br)cc13)Cc1cc(Br)ccc1N2 (stereo unspecified) | 12.8% (inactive) |
| COc1cc2oc(-c3cccc(C(=O)N[C@@H](CC(C)C)C(=O)OC(C)(C)C)c3)cc(=O)c2c(OC)c1OC | 83.1% (inactive) |
| NC(N)=Nc1ccc(Nc2cccc(Nc3ccc(Cl)c(C(F)(F)F)c3)c2)cn1 | 8.21% (active) |

| Structure (SMILES) | growth |
| --- | --- |
| CC(=O)c1nnn(-c2c(C(=O)n3nc(C)cc3C)sc(=S)n2-c2ccccc2)c1C | 99.8% (inactive) |
| CS(=O)(=O)Nc1cc(-c2ccc3ncc(C#N)c(N[C@H](CO)c4ccccc4)c3c2)cnc1Cl | 25.7% (inactive) |
| COc1ccc(C(=O)CSc2nc3c(c(Nc4ccc(S(N)(=O)=O)cc4)n2)CCCC3)cc1 | 91.4% (inactive) |
| CCn1c(SCC(=O)Nc2cccc(C(=O)/C=C/c3ccc(Br)cc3)c2)nc2ccccc2c1=O | 84% (inactive) |
| N#Cc1c(Nc2ccccc2)nn2c(-c3ccc([N+](=O)[O-])cc3)ccnc12 | 94.8% (inactive) |
| O=C(CCn1c[n+](CC(=O)c2ccc(-c3ccccc3)cc2)c2ccccc21)Nc1cccc2cccnc12 | 41.7% (inactive) |
| COc1ccc(OC)c(-c2nc(SCC(=O)c3ccc(Br)cc3)nc(Nc3ccc(S(N)(=O)=O)cc3)c2C#N)c1 | 48% (inactive) |
| FC(F)(F)c1cc(Nc2cccc(Oc3ccc(NC4=NCCN4)nc3)c2)ccc1Cl | 2.14% (active) |
| CCO/C=N/C1=C(C#N)C(c2ccc(OC)cc2)c2sc3c(CC)cccc3c2O1 (stereo unspecified) | 18.6% (inactive) |
| COc1ccc2c(c1)c(CC(=O)[Se]CCC#N)c(C)n2C(=O)c1ccc(Cl)cc1 | -8.61% (active) |
| CN(C)CCN(C)c1ccc2ncc(C#Cc3cncc(C(=O)Nc4ccc(CN5CCN(C)CC5)c(C(F)(F)F)c4)c3)n2n1 | 97% (inactive) |
| NC(=O)c1c(NC(=O)c2ccccc2C(F)(F)F)sc2c1CCC(=O)C2 | -1.13% (active) |
| NC(N)=Nc1ccc(Oc2cccc(NC(N)=Nc3ccc(I)cc3F)c2)cc1 | 66.8% (inactive) |
| COc1ccc(CCOc2cc3c(cc2OC)CCN(C(=O)NCc2cocn2)C3c2ccc(C)cc2C)cc1 (stereo unspecified) | -41.2% (active) |
| CC(C)(C)c1ccc(C(=O)Nc2nc3ccc(O)cc3s2)cc1 | 52.6% (inactive) |
| CCO/C=N/C1=C(C#N)C(c2ccc(F)cc2)c2sc3c(C)cccc3c2O1 (stereo unspecified) | 7.88% (active) |
| COc1cc(-c2nc(SC(C)C)n(C(C)C)c(=O)c2C#N)ccc1OCc1ccccc1 | 84% (inactive) |
| CCCCCc1ccc(S(=O)(=O)Nc2cccc(-c3csc(NCCN4CCN(C)CC4)n3)c2)cc1 | 90.2% (inactive) |
